Compounds without any hit were thinned out: in the full panel of roughly 83,000, 20% have a hit.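 A percent growth of 40 corresponds to 60% growth inhibition; 0 means no net growth; -100 means all cells died. Active threshold: below 10.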 Activity calls are given as the source filed them.
Columns and labels:
Assay in all cases: NCI-60 one-dose screen, 48 h (100 = growth as untreated, 0 = no growth, -100 = all killed)
[1] = test system: DU-145 prostate; conditions: 10 µM unless noted
[2] = test system: K-562 leukemia; conditions: 10 µM unless noted
[3] = test system: MALME-3M melanoma; conditions: 10 µM unless noted
[4] = test system: MDA-MB-231 breast; conditions: 10 µM unless noted
[5] = test system: RXF 393 renal; conditions: 10 µM unless noted
[6] = test system: SF-268 CNS; conditions: 10 µM unless noted
[7] = test system: SF-295 CNS; conditions: 10 µM unless noted
[8] = test system: SF-539 CNS; conditions: 10 µM unless noted
[9] = test system: UACC-257 melanoma; conditions: 10 µM unless noted
[10] = test system: M14 melanoma; conditions: 10 µM unless noted
[11] = test system: HCT-15 colon; conditions: 10 µM unless noted
[12] = test system: HT29 colon; conditions: 10 µM unless noted
[13] = test system: SNB-75 CNS; conditions: 10 µM unless noted
[14] = test system: SNB-19 CNS; conditions: 10 µM unless noted
[15] = test system: U251 CNS; conditions: 10 µM unless noted
[16] = test system: PC-3 prostate; conditions: 10 µM unless noted
[17] = test system: SK-MEL-5 melanoma; conditions: 10 µM unless noted
[18] = test system: UACC-62 melanoma; conditions: 10 µM unless noted
[19] = test system: LOX IMVI melanoma; conditions: 10 µM
[20] = test system: SK-MEL-28 melanoma; conditions: 10 µM unless noted

Measured: growth

OCC1CCC(O)C(CO)N1 (stereo not given)
inactive: [1] 113% | [2] 116% | [3] 106% | [4] 106% | [5] 107% | [6] 106% | [7] 91% | [8] 87.9% | [9] 110% | [10] 96.5% | [11] 94.1% | [12] 108% | [13] 70.2% | [14] 105% | [15] 100% | [16] 95% | [17] 108% | [18] 105% | [19] 100% | [20] 96.3%

COc1cc(OC)c2cc(C(=O)c3ccc(C#N)cc3)c(=O)oc2c1
inactive: [1] 102% | [2] 85.1% | [3] 95.7% | [4] 79.3% | [5] 109% | [6] 88.1% | [7] 97.2% | [8] 82.5% | [9] 102% | [10] 105% | [11] 105% | [12] 104% | [13] 85.5% | [14] 88.5% | [15] 105% | [16] 107% | [17] 97.6% | [18] 91.8% | [20] 99.5%

O=C(CCl)Oc1ccc([N+](=O)[O-])cc1
inactive: [1] 113% | [2] 103% | [3] 116% | [4] 119% | [5] 99.5% | [6] 109% | [7] 97.3% | [8] 109% | [9] 112% | [10] 103% | [11] 110% | [12] 119% | [13] 91.2% | [14] 115% | [15] 106% | [16] 89.9% | [17] 103% | [18] 114% | [19] 98.1% | [20] 114%

CCN(CC)CCOC(=O)Nc1c(C(C)C)cccc1C(C)C
inactive: [1] 116% | [2] 99% | [3] 98.2% | [4] 104% | [5] 107% | [6] 106% | [7] 102% | [8] 96.6% | [9] 97.5% | [10] 107% | [11] 106% | [12] 92.8% | [13] 110% | [14] 99.6% | [15] 107% | [16] 95.5% | [17] 95.7% | [18] 93.3% | [20] 111%

CCC(C)c1c(N)n(S(=O)(=O)c2ccc(C)cc2)oc1=O (stereo not given)
inactive: [1] 115% | [2] 130% | [3] 135% | [4] 108% | [5] 125% | [6] 109% | [7] 104% | [8] 96.6% | [9] 90.6% | [10] 105% | [11] 100% | [12] 93.5% | [13] 88.9% | [14] 106% | [15] 104% | [16] 94.3% | [17] 100% | [18] 101% | [20] 119%

CCC(=O)Oc1ccc2ccccc2c1
inactive: [1] 113% | [2] 107% | [3] 93.7% | [4] 90.2% | [5] 105% | [6] 97.5% | [7] 101% | [8] 96.8% | [9] 96.6% | [10] 92.2% | [11] 104% | [12] 104% | [13] 82.4% | [14] 97.9% | [15] 93.9% | [16] 77% | [17] 91.6% | [18] 92.1% | [19] 92.2% | [20] 110%

NC(CO)(CO)c1ccccc1
inactive: [1] 101% | [2] 111% | [3] 105% | [4] 111% | [5] 101% | [6] 97.6% | [7] 104% | [8] 104% | [9] 96.5% | [10] 94.9% | [11] 97.2% | [12] 100% | [13] 88.7% | [14] 107% | [15] 97.3% | [16] 100% | [17] 97.9% | [18] 101% | [19] 101% | [20] 106%

O=Cc1ccc(Cl)c(Cl)c1
inactive: [1] 94.8% | [2] 104% | [3] 98.7% | [4] 116% | [5] 94.3% | [6] 101% | [7] 119% | [8] 117% | [9] 96.4% | [10] 102% | [11] 110% | [12] 106% | [13] 88.4% | [14] 111% | [15] 104% | [16] 94.6% | [17] 110% | [18] 102% | [19] 95% | [20] 107%

COC(=O)C1(CC(C)=O)NC(=S)NC(=O)C1C#N (stereo not given)
inactive: [1] 125% | [2] 104% | [3] 103% | [4] 104% | [5] 107% | [6] 117% | [7] 96.8% | [8] 103% | [9] 118% | [10] 110% | [11] 106% | [12] 104% | [13] 112% | [14] 98.4% | [15] 109% | [16] 119% | [17] 100% | [18] 103% | [20] 118%

CCN(CC)CCN1CNC(=S)NC1
inactive: [1] 106% | [2] 102% | [3] 103% | [4] 114% | [5] 114% | [6] 102% | [7] 102% | [8] 103% | [9] 111% | [10] 102% | [11] 106% | [12] 104% | [13] 107% | [14] 104% | [15] 105% | [16] 101% | [17] 104% | [18] 105% | [19] 95.8% | [20] 114%

Cc1cc(C(=O)c2ccccc2)cc(C)c1O
inactive: [1] 113% | [2] 94.7% | [3] 94.1% | [4] 124% | [5] 116% | [6] 102% | [7] 107% | [8] 90.4% | [9] 115% | [10] 103% | [11] 96.4% | [12] 113% | [13] 87.8% | [14] 120% | [15] 98.1% | [16] 93.5% | [17] 104% | [18] 108% | [19] 92.1% | [20] 115%

CCC(=O)Oc1c(C)cc(O)c2ccccc12
inactive: [1] 107% | [2] 73.4% | [3] 113% | [4] 88.6% | [5] 92.4% | [6] 90.9% | [7] 83.4% | [8] 91.6% | [9] 94.4% | [10] 95.2% | [11] 91.1% | [12] 106% | [13] 86.4% | [14] 108% | [15] 87.7% | [16] 59% | [17] 82% | [18] 67.3% | [19] 75% | [20] 119%

O=C(O)CCCCCNC(=O)OCc1ccccc1
inactive: [1] 98% | [2] 124% | [3] 97.2% | [4] 102% | [5] 119% | [6] 100% | [7] 99.8% | [8] 97.5% | [9] 112% | [10] 92.7% | [11] 103% | [12] 108% | [13] 74% | [14] 105% | [15] 94.9% | [16] 95.3% | [17] 111% | [18] 101% | [19] 104% | [20] 106%

Oc1ccc2ccccc2c1CN1CCOCC1
inactive: [1] 124% | [2] 118% | [3] 121% | [4] 109% | [5] 128% | [6] 102% | [7] 110% | [8] 81.4% | [9] 120% | [10] 98% | [11] 107% | [12] 110% | [13] 95.6% | [14] 110% | [15] 110% | [16] 99.9% | [17] 113% | [18] 111% | [19] 115% | [20] 107%

Cc1ccccc1NC(=O)Oc1ccc(Cl)cc1C(=O)c1ccccc1
inactive: [1] 87.4% | [2] 96.1% | [3] 105% | [4] 85.1% | [5] 82% | [6] 72.7% | [7] 107% | [8] 87.3% | [9] 102% | [10] 103% | [11] 94.1% | [12] 100% | [13] 77.7% | [14] 96% | [15] 87.6% | [16] 95.2% | [17] 97.3% | [18] 85.4% | [20] 106%

S=C(Sc1ccc(Cl)cc1)Sc1ccc(Cl)cc1
inactive: [1] 17.2% | [7] 66% | [8] 37.6% | [9] 88% | [13] 46% | [14] 83.9% | [17] 65.9%
active: [2] -44% | [3] -52.8% | [4] -29.5% | [5] -85.5% | [6] -1.56% | [10] -45.1% | [11] 3.17% | [12] 4.96% | [15] -43% | [16] 9.49% | [18] -47% | [19] -100% | [20] -64.2%
